FBA Mtb inh = Mtb FBA enzyme inhibitors, primary screen, biochemical, fluorescence, strain H37Rv; Fructose-bisphosphate aldolase (Mycobacterium tuberculosis (strain ATCC 25618 / H37Rv)), …; purified M. tuberculosis FBA, fluorescence read-out; inhibition, % at 1 µM; 360,000 tested, 2.3% active; in the data active = inhibition above about 27%;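 also: 0% = vehicle and 100% = reference inhibitor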
Target sequence (P9WQA3 whole entry, looked up): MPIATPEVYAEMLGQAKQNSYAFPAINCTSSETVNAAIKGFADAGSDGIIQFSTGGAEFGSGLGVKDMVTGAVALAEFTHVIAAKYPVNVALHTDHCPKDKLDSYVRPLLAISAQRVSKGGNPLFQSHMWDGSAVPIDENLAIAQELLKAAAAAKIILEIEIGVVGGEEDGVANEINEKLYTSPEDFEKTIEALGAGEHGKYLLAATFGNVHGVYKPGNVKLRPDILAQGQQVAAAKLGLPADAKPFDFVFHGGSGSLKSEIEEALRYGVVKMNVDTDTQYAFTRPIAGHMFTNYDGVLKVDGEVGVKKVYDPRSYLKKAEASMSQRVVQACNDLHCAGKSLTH
RecA splice inh = Mtb RecA intein splicing inhibitors, primary screen, biochemical, fluorescence, HTS | Protein RecA (Mycobacterium tuberculosis (strain ATCC 25618 / H37Rv)), P9WHJ3 | cell-free RecA intein splicing | inhibition, % (concentration not given with the values) | 290,000 tested, 0.75% active | AID 2221, 2009; in the data active = inhibition above about 30%;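 also: 0% = vehicle wells and 100% = reference inhibitor control wells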
CCHF vOTU inh = CCHFV vOTU protease inhibitors, primary screen, biochemical, Pep-AMC substrate, fluorescence; Crimean-Congo hemorrhagic fever virus L polyprotein viral ovarian tumor (vOTU) protease …; inhibition, % at 11.5 µM; 370,000 tested, 0.55% active; AID 651958, 2012; also: 0% = vehicle wells with enzyme and 100% = no enzyme wells
GDH-TPI inh = GDH-TPI coupling enzyme inhibitors, primary screen, artefact control for M. tuberculosis FBA inhibitor project, biochemical, absorbance, full deck | AID 588335, 2011 | GDH-TPI coupled enzyme counterscreen, NADH absorbance | 360,000 tested, 1.2% active | inhibition, % at 4.8 µM;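 also: 0% = DMSO wells and 100% = wells lacking the enzyme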
Mtb bLac sens = beta-lactam sensitization of Mtb H37Rv, H37Rv; inhibition, % at 25 µM; 330,000 tested, 0.27% active; M. tuberculosis H37Rv growth with meropenem, percent inhibition; call rule not given here;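 also: growth measured after seven days incubation then overnight dye step; 0% = bacteria only wells and 100% = bacteria with antibiotic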
Numbers without * were called inactive; i = inactive; . = not tested or not shown; + = active, no number. Rows were chosen to be rich in hits. Some 4.2% of all compounds tested hit in one or more screens of this group. Rule as the data show it, unless noted: active = inhibition above about 30%; inactive = the rest.

SMILES | FBA Mtb inh | RecA splice inh | CCHF vOTU inh | GDH-TPI inh | Mtb bLac sens
Cc1c(C=N)c(O)n(C)c(=O)c1C#N | -0.2 | 0.7 | 0.3 | 32.2* | -2.7
CCCCOCCCNC(=O)C[C@H]1C[C@@]2(C(=O)OC)C(=C[C@H](C(C)(C)C)O[C@@H]2C)N(CCC2=CCCCC2)C1=O | . | . | 2.5 | . | .
O=C(/C=C/Nc1cccc([N+](=O)[O-])c1)c1ccco1 | -2.2 | 0.5 | -9.5 | 35.0* | 5.0
Cc1ccccc1Cn1cc(COC(=O)Nc2ccc(F)cc2)nn1 | . | . | 0.6 | . | .
CNc1cncc(-c2cccc(O)c2)n1 | 199.7* | . | -198.1 | 25.2 | .
CC1(C)CC(=O)c2sc(NS(=O)(=O)Cc3ccccc3)nc2C1 | -1.4 | -2.3 | 13.3 | 50.2* | -4.3
CN(C)c1ccc(/C=N/NC(=O)C(=O)/C=C2\NC3(CCCC3)Cc3ccccc32)cc1 | -5.6 | -23.6 | -2.6 | 31.3* | 6.6
CCOc1cc(C(=O)N/N=C/C(Br)=C/c2ccccc2)cc(OCC)c1OCC | -3.1 | 1.9 | -14.3 | 31.5* | -4.3
COc1ccc(-c2c3c(=O)n(C)c(=O)n(C)c3cn2-c2ccccc2)cc1 | 3.9 | 1.5 | 1.9 | 7.8 | -9.1
O=c1nc(/C=C/c2ccc(Cl)cc2Cl)cc(C(F)(F)F)[nH]1 | 2.3 | 6.1 | 14.9 | 41.4* | 67.9
CCCn1nc(NS(=O)(=O)c2ccccc2)c2cc3ccccc3nc21 | -1.5 | -1.8 | -2.9 | -1.5 | -7.9
Cc1ccc(/C=N/NC(=O)c2ccccn2)s1 | -0.4 | -0.3 | -6.6 | 31.6* | 95.6
COc1ccc(/C=N\NC(=S)SCN2C(=O)C3CCC(C)(C2=O)C3(C)C)cc1 (configuration not stated) | 0.0 | 0.1 | 16.4 | 46.3* | -11.4
COc1ccc(CSc2nnc(SCC(=O)Nc3ccc4c(c3)OCO4)s2)cc1 | . | . | 8.8 | . | .
O=S(=O)(O)c1ccc(O)c2cc(Nc3ccccc3)ccc12 | 14.3 | . | 17.5 | 7.3 | .
COc1ccc(-n2c(/C=C/c3ccc(O)cc3)nc3ccccc3c2=O)cc1 | 0.7 | -12.4 | 4.0 | 57.1* | -8.6
O=C(N/N=C/c1ccc2c(c1)OCO2)c1ccc2c(c1)OCO2 | -2.4 | -0.1 | 29.2 | 15.7 | -7.1
Cc1cc(=O)oc2cc(O[C@@H]3O[C@H](CO)[C@H](O)[C@H](O)[C@H]3O)ccc12 | 7.1 | -0.1 | -8.0 | 6.0 | -6.6
Cn1cnnc1SCC(=O)n1c2ccccc2c2ccccc21 | 0.5 | 0.4 | 21.5 | 5.8 | -2.6
Cc1ccc(NC(=O)C(=O)NCc2ccc(/C=C(/C#N)C(=O)NCc3cccnc3)o2)cc1C | 0.4 | -1.5 | -13.8 | 33.7* | -2.3
Cc1cc(C)c2sc(C)[n+](CCCS(=O)(=O)[O-])c2c1 | 5.7 | -3.4 | 3.4 | 0.0 | 1.6
O=C1C=C(c2cc3ccccc3s2)CCC1 | 7.6 | 0.3 | 8.2 | 34.5* | -2.5
CCOc1ccc(-n2c(SCC(=O)Nc3cc(C)c(NC(=O)c4ccccc4)cc3OC)nnc2-c2ccncc2)cc1 | . | . | -2.6 | . | .
C[C@H](c1ccccc1)N1C[C@@H](COCc2ccccc2)Oc2cccc(N3CCCC3)c2S1(=O)=O | . | . | 0.8 | . | .
O=C(NNC(=O)C1[C@H]2CCCC[C@@H]12)c1ccc(=O)oc1 (some centres not stated) | 14.3 | 0.2 | -11.8 | 39.3* | -4.7
SMILES | FBA Mtb inh | RecA splice inh | CCHF vOTU inh | GDH-TPI inh | Mtb bLac sens
Brc1ccc2cccnc2c1 | 3.5 | -1.0 | 6.7 | -0.4 | -3.2
CC(=O)COc1ccc2c(C)c(-c3ccccc3)c(=O)oc2c1 | 7.8 | -2.8 | 9.4 | 8.6 | 0.3
CCCc1[nH]nc2c1C(c1ccc(O)cc1OCC)C(C#N)=C(N)O2 (configuration not stated) | 3.4 | 78.3* | 9.7 | 6.0 | -3.7
CC1=NNC(=O)C1Cc1ccc(F)cc1 (configuration not stated) | 1.2 | 96.6* | 0.7 | -7.6 | -2.0
Cc1cc(C(=O)N/N=C/c2ccccc2)c(C)o1 | 0.2 | 2.5 | -8.8 | 3.8 | -4.2
S=C(NCCN1CCOCC1)N/N=C/c1cccs1 | 3.0 | -0.6 | 28.6 | 34.7* | 99.5
CCC(=O)N1N=C(c2cccs2)CC1c1ccco1 (configuration not stated) | 2.7 | 0.6 | 3.6 | 1.8 | -0.2
CCn1c(O)c(N=NC(=O)CNC(=O)c2cccnc2)c2ccccc21 | 4.2 | . | 9.8 | 37.2* | .
CC(C)(C)C(=O)Oc1ccc2cc(-c3ccc4ccccc4n3)c(=O)oc2c1 | 8.2 | -11.6 | -22.0 | -1.4 | 14.3
C=CCN1C(=O)[C@@H](CC(=O)NCCCC)[C@]2(C(=O)OCC)CCCCC/C=C/12 | . | . | 0.8 | . | .
NC(=S)N/N=C1\CC(c2ccc3c(c2)OCCCO3)Oc2ccc(F)cc21 (configuration not stated) | 0.2 | 10.5 | -3.3 | 44.8* | -13.7
O=C(/C=C/c1ccc(F)cc1)Nc1ccc2[nH]c(=O)[nH]c2c1 | 1.9 | 0.2 | 10.1 | 41.6* | 2.7
Cn1c(=O)c2c(c3ccccc31)OC(C)(C)C=C2 | . | . | 10.8 | . | .
Cc1nc2nc(-c3ccc(Cl)cc3)cn2nc1C | 141.6* | -30.1 | -64.9 | -4.8 | -2.2
NS(=O)(=O)c1ccc(CCNC(=O)c2cc(-c3ccccc3)nc3ccccc23)cc1 | 1.9 | 5.9 | -7.3 | 6.6 | 4.4
CCN1CCN(C(=O)Nc2ccc(OC)cc2OC)CC1 | -5.5 | -2.7 | 1.5 | -3.9 | -1.0
CCCNC(=O)C[C@H]1CC[C@H]2[C@@H](COc3ccc(NC(=O)Nc4ccc(C#N)cc4)cc3C(=O)N2C)O1 | . | . | -8.0 | . | .
CC(/C=N/NC(=O)Cn1cnc2c1c(=O)n(C)c(=O)n2C)=C\c1ccco1 | 1.1 | -0.5 | -1.6 | 41.4* | -1.3
Cc1ccc(C)n1-c1nccc(-c2cccs2)n1 | 161.1* | -117.4 | -141.9 | -5.3 | 6.8
COCCNC(=O)C1(C)CCN(C(=O)c2ccc(F)c(C)c2)C1 (configuration not stated) | 2.3 | . | 1.6 | 5.6 | .
CCOP(=O)(OCC)c1nc(-c2cccc3ccccc23)oc1N1CCCCC1 | 175.0* | -56.6 | -301.0 | 1.6 | 5.6
O=C(c1cc(N2CCOCC2)c(F)cc1[N+](=O)[O-])N1CCOCC1 | 51.3* | 1.7 | 11.3 | 15.4 | -1.4
Cc1ccc([N+](=O)[O-])cc1-c1ccc(/C=N/NC(=O)CN2CCOCC2)o1 | 2.6 | 0.2 | 7.6 | 40.4* | 38.1
CCCCNC(=O)C1(C(=O)c2ccc(OC)cc2)CC(C(=O)OCC)=NO1 (configuration not stated) | . | . | 4.5 | . | .
Cn1cccc1/C=N/NC(=O)c1ccncc1 | 1.1 | -6.8 | -1.6 | 35.4* | 98.8
CCOC(=O)N1CCC(N2C(=O)c3ccccc3C2Nc2ccc3c(C)cc(=O)oc3c2)CC1 (configuration not stated) | + | -11.0 | -277.1 | 20.2 | -9.0
COC(=O)c1c(-c2ccccc2OC)sc2ccc(OC)cc12 | 4.7 | . | -3.8 | 18.5 | 8.3
CCOC(=O)C(=CNc1ccc(N2CCOCC2)cc1)C(=O)OCC | -2.9 | -2.8 | 2.6 | 63.3* | 9.1
CSCCCNC(=O)Cn1nc(Cc2ccncc2)c2ccccc2c1=O | . | . | -3.4 | . | .

Screening data (PubChem BioAssay)
